Assay results reported in PubChem BioAssay AID1159580 (chemical genetic matrix, 2015).
Several values for one entry are separate records, joined by “and”; a condition that tells them apart may be missing. Equal values may be shown once. In all, about 5,500 compounds went through this assay and about 2,000 (36%) were called active. Roughly 18% stayed inconclusive and do not appear here. No stated cut-off is given here; in the data, active means normalized growth mostly below about 0.91 (no sharp cut-off); inconclusive means no clear call, values can overlap the other calls; inactive means mostly above about 0.92. The list shows a part of the results.

Experiment: chemical genetic growth profiling, strain panel (AID 1159580);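 further: tested at 20 µM; growth read once vehicle control cultures reached saturation at 30 °C; 1 = growth at the plate median or of vehicle wells; lower values mean less growth of the strain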
Conditions: S. cerevisiae deletion strains, growth OD

Measured: normalized growth

COC(=O)C[C@H]1C2(C)CC34OC5(C)O[C@@]6([C@H](OC)C(OC(=O)C(C)C)[C@]7(C)C(/C(=C(/OC)C(C)C)C(=O)O[C@H]7c7ccoc7)[C@@]6(O5)[C@H](OC)[C@@]3(OC)C2OC(C)=O)[C@]14C (stereo partly specified)
inactive: locus YAL013W, strain DEP1, active compounds read low 1.02 | locus YAL021C, strain ccr4, active compounds read low 1 | locus YAL026C, strain drs2, active compounds read low 0.994 | locus YAL030W, strain snc1, active compounds read low 0.984 | locus YBL061C, strain skt5, active compounds read low 0.962 | locus YBR009C, strain hhf1, active compounds read low 0.965 | locus YBR021W, strain FUR4, active compounds read low 1.02 | locus YBR023C, strain chs3, active compounds read low 0.994 | locus YBR171W, strain sec66, active compounds read low 0.989 | locus YBR229C, strain ROT2, active compounds read low 1.01 | locus YBR231C, strain swc5, active compounds read low 0.979 | locus YBR279W, strain paf1, active compounds read low 0.985 | locus YCL011C, strain gbp2, active compounds read low 0.975 | locus YCL016C, strain dcc1, active compounds read low 0.976 | locus YCL029C, strain bik1, active compounds read low 1.03 | locus YCL069W, strain vba3, active compounds read low 0.983 | locus YCR088W, strain abp1, active compounds read low 0.989 | locus YDL005C, strain med2, active compounds read low 0.972 | locus YDL035C, strain GPR1, active compounds read low 1.03 | locus YDL040C, strain nat1, active compounds read low 0.984 | locus YDL074C, strain BRE1, active compounds read low 1.04 | locus YDL101C, strain DUN1, active compounds read low 1.02 | locus YDL134C, strain PPH21, active compounds read low 1.01 | locus YDL185W, strain tfp1, active compounds read low 1.02 | locus YDL192W, strain arf1, active compounds read low 1.03 | locus YDR001C, strain nth1, active compounds read low 0.974 | locus YDR069C, strain doa4, active compounds read low 0.96 | locus YDR101C, strain arx1, active compounds read low 1.02 | locus YDR137W, strain rgp1, active compounds read low 0.95 | locus YDR159W, strain sac3, active compounds read low 1 | locus YDR162C, strain NBP2, active compounds read low 1.02 | locus YDR195W, strain ref2 0.986 | locus YDR297W, strain sur2, active compounds read low 0.967 | locus YDR318W, strain mcm21, active compounds read low 1.03 | locus YDR334W, strain swr1, active compounds read low 0.965 | locus YDR335W, strain msn5, active compounds read low 0.97 | locus YDR388W, active compounds read low 1.02 | locus YDR392W, strain spt3, active compounds read low 0.992 | locus YDR502C, strain sam2, active compounds read low 1 | locus YEL003W, strain gim4, active compounds read low 0.976 | locus YEL037C, strain rad23, active compounds read low 0.99 | locus YEL061C, strain CIN8 (second series), active compounds read low 0.978 | locus YER015W, strain faa2, active compounds read low 0.978 | locus YER016W, strain bim1, active compounds read low 0.98 | locus YER110C, active compounds read low 1.02 | locus YER111C, strain swi4, active compounds read low 0.969 | locus YER155C, strain BEM2 (second series), active compounds read low 0.967 | locus YER155C, strain BEM2, active compounds read low 1 | locus YER167W, strain BCK2, active compounds read low 1.02 | locus YFR010W, strain ubp6, active compounds read low 0.992 | locus YGL078C, strain dbp3, active compounds read low 0.994 | locus YGL086W, strain mad1, active compounds read low 1.01 | locus YGL167C, strain pmr1, active compounds read low 0.992 | locus YGL173C, strain kem1, active compounds read low 0.985 | locus YGL227W, strain vid30, active compounds read low 0.979 | locus YGL240W, strain doc1, active compounds read low 0.965 | locus YGL248W, strain PDE1, active compounds read low 1.01 | locus YGL253W, strain hxk2, active compounds read low 0.983 | locus YGR135W, strain pre9, active compounds read low 1.02 | locus YGR229C, strain SMI1, active compounds read low 0.998 | locus YGR252W, strain gcn5, active compounds read low 0.994 | locus YHR013C, strain ard1, active compounds read low 0.943 | locus YHR027C, strain rpn1, active compounds read low 0.994 | locus YHR030C, strain SLT2, active compounds read low 0.969 | locus YHR079C, strain IRE1 (second series), active compounds read low 1 | locus YHR079C, strain IRE1, active compounds read low 1 | locus YHR094C, strain hxt1, active compounds read low 1.01 | locus YHR129C, strain ARP1, active compounds read low 1.02 | locus YHR142W, strain chs7, active compounds read low 0.97 | locus YHR200W, strain rpn10, active compounds read low 1.02 | locus YIL066C, strain RNR3, active compounds read low 1.04 | locus YIL073C, strain SPO22, active compounds read low 1.02 | locus YIL125W, strain kgd1, active compounds read low 1.01 | locus YIR030C, strain dcg1, active compounds read low 1.02 | locus YJL092W, strain hpr5, active compounds read low 0.973 | locus YJL095W, strain BCK1 (second series), active compounds read low 0.995 | locus YJL095W, strain BCK1, active compounds read low 0.995 and 0.969 | locus YJL115W, strain asf1, active compounds read low 0.967 | locus YJL129C, strain trk1, active compounds read low 0.944 | locus YJL134W, strain LCB3, active compounds read low 1.01 | locus YJL154C, strain vps35, active compounds read low 0.981 | locus YJL164C, strain tpk1, active compounds read low 1.01 | locus YJL166W, strain qcr8, active compounds read low 0.99 | locus YJL168C, strain set2, active compounds read low 1.01 | locus YJL187C, strain SWE1 (second series), active compounds read low 1.01 | locus YJR043C, strain POL32, active compounds read low 1.03 | locus YJR066W, strain TOR1, active compounds read low 0.884 | locus YKL009W, strain mrt4, active compounds read low 0.959 | locus YKL068W, active compounds read low 0.998 | locus YKL085W, strain MDH1 (second series), active compounds read low 1.01 | locus YKL085W, strain MDH1, active compounds read low 1.01 | locus YKL160W, strain elf1, active compounds read low 0.987 | locus YKR001C, strain vps1, active compounds read low 0.992 | locus YKR026C, strain gcn3, active compounds read low 0.983 | locus YKR091W, strain srl3, active compounds read low 0.984 | locus YLL001W, strain dnm1, active compounds read low 0.973 | locus YLL026W, active compounds read low 0.978 | locus YLL041C, strain sdh2, active compounds read low 0.987 | locus YLR027C, strain aat2, active compounds read low 0.974 | locus YLR039C, strain RIC1, active compounds read low 0.908 | locus YLR058C, strain SHM2, active compounds read low 1.01 | locus YLR102C, strain apc9, active compounds read low 1 | locus YLR113W, strain HOG1, active compounds read low 1.01 | locus YLR221C, strain rsa3, active compounds read low 0.976 | locus YLR258W, strain gsy2, active compounds read low 0.996 | locus YLR262C, strain YPT6 (second series), active compounds read low 0.997 | locus YLR262C, strain YPT6, active compounds read low 0.754 | locus YLR268W, strain sec22, active compounds read low 1.03 | locus YLR320W, strain mms22, active compounds read low 0.988 | locus YLR342W, strain FKS1 (second series), active compounds read low 0.987 | locus YLR342W, strain FKS1, active compounds read low 0.982 | locus YLR357W, strain rsc2, active compounds read low 1.01 | locus YLR370C, strain arc18, active compounds read low 0.971 | locus YLR371W, strain rom2, active compounds read low 1.04 | locus YLR384C, strain iki3, active compounds read low 0.984 | locus YLR418C, strain cdc73, active compounds read low 1.04 | locus YML016C, strain PPZ1, active compounds read low 1.01 | locus YML032C, strain rad52, active compounds read low 1 | locus YML120C, strain ndi1, active compounds read low 0.982 | locus YML124C, strain tub3, active compounds read low 1.01 | locus YMR058W, strain fet3, active compounds read low 0.97 | locus YMR078C, strain ctf18, active compounds read low 1.01 | locus YMR125W, strain sto1, active compounds read low 0.986 | locus YMR129W, active compounds read low 0.986 | locus YMR205C, strain PFK2, active compounds read low 1 | locus YMR223W, strain ubp8, active compounds read low 1.01 | locus YMR231W, strain pep5, active compounds read low 0.975 | locus YMR307W, strain GAS1, active compounds read low 1.23 | locus YNL067W, strain RPL9B, active compounds read low 1.01 | locus YNL071W, strain lat1, active compounds read low 0.989 | locus YNL153C, strain GIM3, active compounds read low 1.03 | locus YNL183C, strain NPR1, active compounds read low 0.935 | locus YNL209W, strain ssb2, active compounds read low 0.985 | locus YNL233W, strain BNI4, active compounds read low 1.04 | locus YNL248C, strain rpa49, active compounds read low 0.977 | locus YNL250W, strain rad50, active compounds read low 1.04 | locus YNL271C, strain bni1, active compounds read low 1.02 | locus YNL298W, strain CLA4, active compounds read low 1 | locus YNL307C, strain MCK1, active compounds read low 1.02 | locus YNL322C, strain KRE1 (second series), active compounds read low 0.972 | locus YNL322C, strain KRE1, active compounds read low 1.01 | locus YNR049C, strain mso1, active compounds read low 0.96 | locus YNR052C, strain pop2, active compounds read low 1.03 | locus YOL006C, strain TOP1, active compounds read low 1.06 | locus YOL012C, strain htz1 0.933 | locus YOL147C, strain pex11, active compounds read low 1.02 | locus YOR001W, strain rrp6, active compounds read low 0.967 | locus YOR061W, strain CKA2, active compounds read low 1.04 | locus YOR069W, strain VPS5, active compounds read low 1.01 | locus YOR070C, strain gyp1, active compounds read low 1.01 | locus YOR080W, strain dia2, active compounds read low 0.964 | locus YOR083W, strain WHI5, active compounds read low 0.993 | locus YOR106W, strain vam3, active compounds read low 0.953 | locus YOR136W, strain idh2, active compounds read low 1 | locus YOR144C, strain elg1, active compounds read low 1.01 | locus YOR184W, strain ser1, active compounds read low 1.04 | locus YOR231W, strain MKK1, active compounds read low 0.955 | locus YOR265W, strain rbl2, active compounds read low 0.994 | locus YOR270C, strain vph1, active compounds read low 0.866 | locus YOR290C, strain snf2, active compounds read low 0.962 | locus YOR316C, strain cot1, active compounds read low 1 | locus YPL051W, strain arl3, active compounds read low 1 | locus YPL078C, strain atp4, active compounds read low 0.964 | locus YPL106C, strain sse1, active compounds read low 1.02 | locus YPL240C, strain hsp82, active compounds read low 0.988 | locus YPL256C, strain CLN2, active compounds read low 0.966 | locus YPR119W, strain clb2, active compounds read low 1 | locus YPR141C, strain kar3, active compounds read low 1.02 | locus YPR163C, strain tif3, active compounds read low 1.02 | locus YPR167C, strain met16, active compounds read low 1.01 | strain wtn01, active compounds read low 0.995
